# According to the supplement of paper PMC3334620:
# Over roughly 33,000 sequences, “E-score (-0.5 to 0.5)” has its median near -0.0059; the highest 2% begin near 0.26. The sample holds the highest values, similar sequences and a random draw of the others, so the mix is not that of the screen.
# Molecular target: T1, Cin5 (UniProt P40917)
# T1 sequence: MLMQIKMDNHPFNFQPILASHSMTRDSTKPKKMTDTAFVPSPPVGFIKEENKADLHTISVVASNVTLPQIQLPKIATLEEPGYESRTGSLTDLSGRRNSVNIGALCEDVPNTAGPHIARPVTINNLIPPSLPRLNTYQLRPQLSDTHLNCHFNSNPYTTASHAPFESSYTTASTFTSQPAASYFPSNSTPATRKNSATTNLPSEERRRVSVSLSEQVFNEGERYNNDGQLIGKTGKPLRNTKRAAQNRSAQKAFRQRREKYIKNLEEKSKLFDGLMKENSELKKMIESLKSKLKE
# Assay: PBM E-score (8-mer binding enrichment) (E-score (-0.5 to 0.5)); higher = stronger / more preferred TF binding
# Details: protein concentration: 100 nM; construct: GST-full length
# Description: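 Universal 'all 10-mer' protein binding microarrays (Agilent AMADID 015681) probed with GST-tagged S. cerevisiae TFs (full-length or DBD) made by in vitro transcription/translation (PURExpress), about 100-200 nM. Bound TF was detected with fluorescent anti-GST. Each ungapped 8-mer (which stands for itself and its reverse complement) is scored by the PBM enrichment score (E-score), a modified Wilcoxon-Mann-Whitney statistic from -0.5 to +0.5, computed with the Universal PBM Analysis Suite. Scale: above 0.35 generally sequence-specific binding.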
row,Sequence,PBM E-score
1,AATATGAT,0.297
2,AAGACTCG,-0.0863
3,CTAGTAAA,0.165
4,ATTAATCC,0.18
5,CCTTACGA,-0.114
6,ATTTCCCG,0.258
7,CCGGTAGG,-0.163
8,ATACTCCA,0.122
9,AGCAAGGC,-0.0671
10,GAAATCAC,0.149
11,ACCCATTG,-0.0482
12,ATCAATTA,0.317
13,CTGATAAC,-0.054
14,AACGTAAC,0.217
15,GTGACTTA,0.0722
16,AGCTCATG,-0.0196
17,ATGTAAGG,0.103
18,AATATTCC,0.289
19,TCTAATCA,0.231
20,TAATGAGA,0.0551
21,CCTTTGCA,-0.0748
22,ATGTATTA,0.233
23,CGGTTCTC,-0.217
24,CGTGGAAA,0.28
25,CTTTGATA,0.116
26,CATTAATA,0.187

row,Sequence,PBM E-score
1,CACGTCGC,-0.119
2,CAAGAACA,-0.0469
3,ACCCTGGA,-0.243
4,GACGTAAA,0.103
5,ATCCGGAA,0.227
6,AAACCGCG,0.265
7,AAACTTGT,0.0442
8,ACTAATTA,0.228
9,ATTATTCC,0.273
10,CATGATTC,-0.0303
11,ATTATTGA,0.111
12,TCGGAACA,0.29
13,ATGACTTA,0.149
14,CATATGTA,0.172
15,TGATTAAA,0.0915
16,AACCTGAC,0.131
17,AAGGCACC,-0.0903
18,ATACTCAA,0.204
19,GCTTACAA,0.248
20,ATCATGAT,0.098
21,GAAGAATC,0.00251
22,CTAGCTAA,0.0272
23,AATATAGC,0.0896
24,CCCAAGGC,-0.0737
25,CCCCCTTA,-0.342
26,AGCCTTAG,-0.197

row,Sequence,PBM E-score
1,ATTAGGTG,0.131
2,GTATAACA,0.126
3,CAGTGCCG,-0.0996
4,CGGGCTAA,-0.184
5,TATCATAA,0.272
6,CCATATTA,0.169
7,TATAGCCA,0.111
8,ATCAAGCA,0.114
9,GGACGTCA,0.0529
10,ATGATATG,0.289
11,AGACAGAG,-0.0616
12,ATAAAAAT,0.0935
13,ACAATCAG,0.134
14,AAGTCAAC,0.0456
15,GTAGCTTA,0.279
16,CGGGCCTA,-0.236
17,AATTTATA,0.249
18,CCGGTACA,-0.00292
19,AAGGCCCT,-0.136
20,TATCGATA,0.0449
21,AAAAGCTG,-0.148
22,GAATACTA,0.267
23,AAAATCAG,0.00782
24,AGCTACCT,-0.0535
25,AATAATAT,0.356
26,ACTTAATA,0.26

row,Sequence,PBM E-score
1,ATATTACG,0.376
2,CGGGGGTC,-0.417
3,ATAAGCAA,0.349
4,ATGATAGC,0.269
5,ATAACCAA,0.258
6,GATAAGCA,0.275
7,GTTAGATA,0.113
8,GAACAAAC,0.226
9,CAGCAAAG,-0.0276
10,AAATAAGT,0.12
11,GAACAGGA,-0.126
12,TAATAGTA,0.228
13,CGCCATCA,-0.202
14,TATAATAA,0.241
15,CAACAGTA,0.0302
16,TAAATGTA,0.191
17,AGGTAATC,0.313
18,GTTGCGTA,0.068
19,CTATTACA,0.181
20,AGTATATG,0.183
21,TGTAAACA,0.0928
22,ATTGTTTC,0.275
23,GCATCATA,0.0947
24,CGAGCGCA,0.0288
25,ACCACCTG,-0.0268
26,CTATAACA,-0.122

row,Sequence,PBM E-score
1,CTATGAAA,0.0722
2,CCTTGTTA,-0.0571
3,ACGCTTAC,0.269
4,ATATTGTA,0.151
5,CGTCCCAC,-0.0257
6,ACATAAGC,0.437
7,AGACCTTC,-0.134
8,AATGCAAC,0.0401
9,GATGGTAC,0.0499
10,ATAATCAC,0.233
11,CATAATCA,0.385
12,CGTATTAG,0.109
13,AGGAGCCG,-0.317
14,ATGCTTCG,-0.0239
15,GATGACAC,0.0142
16,AATTACTA,0.212
17,GATAATTA,0.218
18,CGTATTAA,0.106
19,AGGGAGAC,-0.0805
20,CTAGGAAC,-0.124
21,GTTAGGTA,0.242
22,TAAGCTGA,0.267
23,GGAAGATA,0.13
24,CCGCGCGC,0.0301
25,GTGGAAAA,0.0919
26,ATCTCGCC,0.0516

row,Sequence,PBM E-score
1,CTATTGTA,0.13
2,AACACTGA,0.271
3,CAATCCTC,-0.129
4,GGAGGATA,-0.0068
5,AGACAATG,-0.00251
6,CCCAGTTC,0.175
7,AACCCAAC,0.17
8,CAATCAAA,0.151
9,GAAGAACA,0.215
10,ATTAGTAA,0.387
11,GCTCTTAA,-0.0595
12,ATTAATGC,0.19
13,CATAATCG,0.324
14,ATCGCCCA,-0.11
15,CGACATAC,0.104
16,CAATATCC,0.116
17,CTTAATAC,0.191
18,AGTCGAGG,-0.168
19,ATATTTTA,0.201
20,CCGCGTGC,-0.0723
21,CCCCGGGA,0.0124
22,TAAGCTTA,0.372
23,CGCGATTA,0.263
24,CTTGCACC,0.0355
25,ATACAAAA,0.28
26,GCACCACA,-0.122

row,Sequence,PBM E-score
1,CGTAGGTA,-0.0204
2,AAAGAAAA,0.112
3,AAAATCCT,-0.223
4,CAATTATC,0.277
5,CAATCGCA,0.13
6,ATCTCTCA,0.216
7,AATAATTC,0.261
8,ACTCCTGG,-0.216
9,GGTGCTTA,0.0985
10,AACCCCCC,-0.468
11,CCCACCCC,0.24
12,GAACAAAA,0.278
13,ACCCTTAG,-0.101
14,ATAAGAAT,0.224
15,ATCTTTAA,0.0357
16,CTGCTTCA,-0.153
17,CTATATTA,0.325
18,GAAGATTA,0.197
19,ATTACGTG,0.423
20,ACCGTTAT,-0.0275
